This note sets out measurements from PubChem BioAssay (NCATS).

Molecules are shown by their SMILES. Records with an inconclusive call do not appear. Activity calls are given as the source filed them. Calls follow the shape of the dose curve; as a rule, active = well fitted curve in the direction sought with a large enough effect; inconclusive = small, poorly fitted or top-dose-only effect, or another doubt; inactive = no such curve, though single readings can be large; an effect the other way counts as inactive or inconclusive.

Experiment [1] in a line: MultiTox-Fluor Cytotoxicity Assay - LYMP1-001 - Live Cells (AID 947).
The nature of experiment [2]: Cell Viability - LYMP1-002 - Assay at 16 hr (AID 948). The essentials: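 Acute cytotoxicity is scored as a concentration-dependent fall in intracellular ATP in a human lymphoblastoid line (LYMP1-002) after 16 hr compound exposure at 37 C, measured by luciferase luminescence.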
Experiment [3] in a line: MultiTox-Fluor Cytotoxicity Assay - LYMP1-002 - Dead Cells (AID 960). Also: nearly all actives have a fitted effect of over 60% in size. The essentials: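 Cells were plated, rested 5 hr, then treated with compound dilution series for 16 hr at 37 C. After adding substrate reagent and 60 min at room temperature, dead-cell protease fluorescence gave concentration-response curves fitted by the Hill equation.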
A short description of experiment [4]: MultiTox-Fluor Cytotoxicity Assay - LYMP1-003 - Dead Cells (AID 961). Also: nearly all actives have a fitted effect of over 70% in size. The essentials:
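Dead-cell protease release, detected as bis-AAF-R110 fluorescence at 485/520 nm, was measured in LYMP1-003 cells after 16 h compound treatment at 37 C. AC50 values came from Hill-modeled qHTS curves normalized to DMSO (0%) and 15 uM tetraoctylammonium bromide (100%).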

Experiment [5] is described as follows: MultiTox-Fluor Cytotoxicity Assay - LYMP1-003 - Live Cells (AID 962).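 Also: cells exposed to compound for 16 hours at 37 °C; cytotoxic hits lower the live-cell protease signal.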 The essentials: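 Acute cytotoxicity is scored as a drop in live-cell protease activity in human lymphoblastoid LYMP1-003 cells after 16 hr compound exposure at 37 C. AC50 values come from Hill-equation modelling of concentration-response data.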
The nature of experiment [6]: Cell Viability - LYMP1-003 - Assay at 24 hr (AID 963). The essentials:
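Cytotoxicity is scored as a concentration-dependent fall in ATP-linked luciferase signal in human lymphoblastoid LYMP1-003 cells treated 24 hr at 37 C in complete culture medium.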

A short description of experiment [7]: Cell Viability - LYMP1-003 - Assay at 40 hr (AID 964). Also: series mostly up to about 92 µM; nearly all actives have a fitted effect of over 60% in size. The essentials:
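Luminescent ATP signal (CellTiter-Glo) served as the viability read-out after 40 hr compound treatment of human lymphoblastoid LYMP1-003 cells at 37 C. Decreases in ATP were fitted with the Hill equation to give AC50.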

Experiment [8] is described as follows: Cell Viability - LYMP2-003 (AID 965).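 Also: cells exposed to compounds for 24 h before reading; nearly all actives have a fitted effect of over 50% in size.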 The essentials:
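Acute cytotoxicity is scored as a concentration-dependent drop in intracellular ATP, measured by luciferase luminescence in human lymphoblastoid cells treated for 24 hours at 37 C. AC50 values derive from Hill-equation modelling.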

Experiment [9] is described as follows: Cell Viability - LYMP2-004 (AID 966). Also: nearly all actives have a fitted effect of over 65% in size. The essentials: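 qHTS cytotoxicity: human lymphoblastoid line, 24 hr compound treatment, 37 C, complete medium. Viability read as cellular ATP via luciferase luminescence; tetraoctylammonium bromide served as positive control.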
Experiment [10] in a line: Cell Viability - LYMP2-005 (AID 967). Also: series mostly up to about 92 µM. The essentials:
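qHTS viability screen in LYMP2-005 cells: 24 h at 37 C with compound, ATP luminescence via CellTiter-Glo, AC50 from Hill curves.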

Experiment [11] in a line: Cell Viability - LYMP2-011 (AID 969). Also: nearly all actives have a fitted effect of over 60% in size. Also: potency is read from the fitted curve at half-maximal effect. The essentials:
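In this qHTS cytotoxicity format, compounds are tested across concentrations on human lymphoblastoid cells in complete medium for 24 hours at 37 C. Viability is taken as cellular ATP measured by luciferase luminescence.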

The nature of experiment [12]: Cell Viability - LYMP2-013 (AID 970). Also: nearly all actives have a fitted effect of over 55% in size. Also: potency is read from the fitted curve at half-maximal effect. The essentials: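 Cytotoxicity is scored as a concentration-dependent drop in intracellular ATP in human lymphoblastoid cells after 24 hr compound exposure at 37 C. ATP is quantified by luciferase luminescence, and AC50 values come from Hill-equation modeling.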
Experiment [13] can be described thus: Cell Viability - LYMP2-015 (AID 971). Also: nearly all actives have a fitted effect of over 55% in size. Also: potency is read from the fitted curve at half-maximal effect. The essentials:
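Cells are seeded at 2500 per well and incubated 5 hr at 37 C. Compounds are added across a concentration series for 24 hr at 37 C. CellTiter-Glo is added, and luminescence is read after 30 min at room temperature.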

A short description of experiment [14]: Cell Viability - LYMP2-017 (AID 972). Also: nearly all actives have a fitted effect of over 55% in size. Also: potency is read from the fitted curve at half-maximal effect. The essentials: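 Cytotoxicity is scored as a concentration-dependent drop in cellular ATP in a human lymphoblastoid line after 24 hr treatment at 37 C. Values are AC50s from Hill-equation modelling.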
Experiment [15] is described as follows: Cell Viability - LYMP2-019 (AID 973). Also: nearly all actives have a fitted effect of over 55% in size. Also: potency is read from the fitted curve at half-maximal effect. The essentials:
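Cytotoxicity is scored as a concentration-dependent drop in cellular ATP after cells (2500/well) receive compound for 24 hr at 37 C. Tetraoctylammonium bromide serves as positive control.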

Experiment [16] in a line: Cell Viability - LYMP2-021 (AID 974). Also: potency is read from the fitted curve at half-maximal effect. The essentials: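 Loss of cellular ATP, measured with a luciferase-based CellTiter-Glo readout, serves as the toxicity signal in human lymphoblastoid cells treated for 24 hours at 37 C. Potency is reported as AC50 from a standard Hill model.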
Experiment [17] in a line: Cell Viability - LYMP2-023 (AID 975). Also: nearly all actives have a fitted effect of over 55% in size. Also: potency is read from the fitted curve at half-maximal effect. The essentials:
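Steps: seed 2500 human lymphoblastoid cells per well, incubate 5 hr at 37 C, add compound for 24 hr at 37 C, add CellTiter-Glo, hold 30 min at room temperature, read luminescence. AC50 derived by Hill modelling.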

Experiment [18] in a line: MultiTox-Fluor Cytotoxicity Assay - LYMP1-002 - Live Cells (AID 955).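 Also: cells exposed to compound for 16 hours.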 The essentials: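 Cells were seeded at 2500 per well and incubated 5 hr. Compounds were then added for 16 hr at 37 C, followed by MultiTox-Fluor reagent for 60 min at room temperature and fluorescence reading of viable-cell protease signal.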
The nature of experiment [19]: Cell Viability - LYMP2-009 (AID 968). Also: nearly all actives have a fitted effect of over 55% in size. Also: potency is read from the fitted curve at half-maximal effect.

Take `CNC(=O)c1ccccc1`: the molecule was called inactive in experiment [1], in experiment [2], in experiment [3] and in experiment [10]. Moreover, the Potency entry in [4], in experiment [5], in experiment [6], in [7], in [8] and in [9] was “inactive” throughout. Also, the Potency result in experiment [11], in experiment [12], in [13], in [14], in experiment [15] and in experiment [16] was “inactive” throughout. The Potency result in experiment [17] is “inactive”.

Take `c1ccc2c(c1)Oc1ccccc1S2`: the result in experiment [1], in [2], in experiment [18], in experiment [3] and in experiment [10] was inactive. The Potency result in experiment [4], in [5], in [6], in [7], in [19] and in experiment [12] was “inactive” throughout. Further, the Potency result in experiment [13], in [14], in [15], in [16] and in experiment [17] was “inactive” each time.

In the case of `Cc1ccc(C)cc1`, the molecule was classed as inactive in experiment [1], in experiment [2], in experiment [3] and in [10]. Further, the Potency result in experiment [4], in [5], in [7], in [8], in [11] and in [12] was “inactive” throughout. For the same molecule, the Potency result in experiment [13], in experiment [14], in experiment [15], in experiment [16] and in experiment [17] was “inactive” in each case.

For the molecule `CCCCCNCCCCC`, the molecule was called inactive in [2], in [3] and in experiment [10]. Moreover, the Potency entry in experiment [4], in [5], in [8], in [9], in experiment [19] and in [11] was “inactive” in each case. Moreover, the Potency result in experiment [13], in experiment [14] and in experiment [15] was “inactive” throughout.

Regarding `Cc1cccc(C)c1`, the outcome in experiment [1], in experiment [2], in experiment [18], in experiment [3] and in experiment [10] was inactive. Moreover, the Potency entry in [4], in [5], in experiment [7], in [8], in experiment [9] and in experiment [19] was “inactive” each time. Moreover, the Potency entry in experiment [12], in experiment [13], in [14], in [15], in [16] and in experiment [17] was “inactive” throughout.

As to `CC(C)(C)OC=O`, the molecule was classed as inactive in experiment [1], in experiment [2], in experiment [18], in [3] and in experiment [10]. Besides, the Potency result in experiment [4], in [5], in experiment [6], in [7], in experiment [8] and in experiment [9] was “inactive” throughout. The Potency result in experiment [19], in experiment [11], in [12], in [13], in experiment [14] and in [17] was “inactive” in each case.

`Cc1cc(C)c(N)cc1C`: the molecule was called inactive in experiment [1], in [2], in experiment [18], in [3] and in experiment [10]. Besides, the Potency entry in experiment [4], in experiment [5], in [6], in experiment [8], in experiment [9] and in experiment [11] was “inactive” in each case. For the same molecule, the Potency result in [12], in experiment [13], in experiment [14], in [15] and in [17] was “inactive” in each case.

`O=C(O)c1cccc(Cl)c1Cl`: the molecule was classed as inactive in experiment [2], in [18], in experiment [3] and in [10]. Moreover, the Potency result in experiment [4], in experiment [5], in [6], in experiment [7], in experiment [8] and in experiment [9] was “inactive” each time. In addition, the Potency entry in [19], in experiment [11], in experiment [12], in [13], in [14] and in [15] was “inactive” in each case. Moreover, the Potency result in [17] is “inactive”.

Regarding `CCCCC/C=C/C=C/C=O`, the outcome in experiment [1] and in experiment [2] was inactive. Moreover, the Potency entry in experiment [4], in experiment [5] and in experiment [7] was “inactive” throughout. Moreover, the Potency was 39.8 µM (active) in [19]; 39.8 µM (active) in [11]; 50.1 µM (active) in experiment [12]; 31.6 µM (active) in experiment [13]; 31.6 µM (active) in experiment [14]; 50.1 µM (active) in experiment [15]. The Potency in experiment [16] was 39.8 µM (active); in experiment [17], 50.1 µM (active).

As for `CCN(Cc1ccccc1)c1ccccc1`, the outcome in experiment [1], in experiment [2], in [18], in [3] and in experiment [10] was inactive. For the same molecule, the Potency result in experiment [5], in [6], in experiment [7], in experiment [8], in experiment [9] and in experiment [19] was “inactive” throughout. The Potency result in experiment [11], in [13], in [14] and in [15] was “inactive” throughout.

Turning to `O=[N+]([O-])c1ccc(Cl)cc1Cl`, the molecule was classed as inactive in experiment [2], in [18], in experiment [3] and in experiment [10]. Besides, the Potency result in experiment [4], in experiment [5], in [6], in [7], in [9] and in experiment [19] was “inactive” throughout. The Potency entry in [11], in experiment [12], in experiment [13], in experiment [14], in [15] and in experiment [16] was “inactive” each time. Further, the Potency result in experiment [17] was “inactive”.

Turning to `S=C([S-])NCCNC(=S)[S-].[Zn+2]`, the molecule was classed as inactive in experiment [2], in [18], in [3] and in experiment [10]. The Potency result in experiment [4], in experiment [5], in [6], in [7], in experiment [8] and in experiment [9] was “inactive” in each case. In addition, the Potency result in experiment [19], in experiment [11], in experiment [12], in [13], in [14] and in experiment [15] was “inactive” in each case. The Potency result in [16] and in [17] was “inactive” each time.
